Laboratory results taken from PubChem BioAssay (NCATS).
Inconclusive results are not listed. Active and inactive are the calls of the source. Calls follow the shape of the dose curve; as a rule, active = well fitted inhibition curve with a large enough effect; inconclusive = small, poorly fitted or top-dose-only effect; inactive = flat fitted curve, though single readings scatter. Where a SMILES comes first, the peptide text is derived from it. [ ]: non-standard residue; d: D form. pGlu = O=C1CC[C@@H](C(=O)O)N1; Thz = O=C(O)[C@@H]1CSCN1

What was measured:
Test in all cases: qHTS profiling for inhibitors of Plasmodium falciparum proliferation (AID 504749); also: nearly all actives have a fitted effect of over 60% in size
Settings in all cases: P. falciparum in erythrocytes, SYBR Green DNA, 72 h; series mostly up to 28.7 µM
[1] = test system: AS120
Summary of the method: (§1)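 SYBR Green fluorescence of parasite DNA, read after lysis and overnight dark incubation, measured growth over 72 h in erythrocyte culture at 0.3% parasitemia and 2.5% hematocrit. Data normalised to DMSO and 0.29 uM artemisinin, with plate-drift correction.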

[2] = test system: ATS189
Summary of the method: as §1

[3] = test system: ATS95
Summary of the method: as §1

[4] = test system: C2A
Summary of the method: as §1

[5] = test system: CP185
Summary of the method: as §1

[6] = test system: CP191
Summary of the method: as §1

[7] = test system: CP192
Summary of the method: as §1

[8] = test system: CP194
Summary of the method: as §1

[9] = test system: CP201
Summary of the method: as §1

[10] = test system: CP203
Summary of the method: as §1

[11] = test system: CP211
Summary of the method: as §1

[12] = test system: CP215
Summary of the method: as §1

[13] = test system: CP217
Summary of the method: as §1

[14] = test system: CP237
Summary of the method: as §1

[15] = test system: CP238
Summary of the method: as §1

[16] = test system: CP247
Summary of the method: as §1

[17] = test system: CP250
Summary of the method: as §1

[18] = test system: CP252
Summary of the method: as §1

[19] = test system: CP256
Summary of the method: as §1

[20] = test system: CP260
Summary of the method: as §1

Measured: Potency
Potency is read from the fitted curve at half-maximal effect.

Cc1c(Nc2ncccc2C(=O)O)cccc1C(F)(F)F
inactive: all assays above

C#C[C@]1(O)CC[C@H]2[C@@H]3CCc4cc(O)ccc4[C@H]3CC[C@@]21C
inactive: all assays above

C=CC(N)CCC(=O)O (stereo not drawn)
inactive: all assays above

O=C(O)Cc1ccc(-c2ccccc2)cc1
inactive: all assays above

CC(C(=O)O)c1ccc2c(c1)[nH]c1ccc(Cl)cc12 (stereo not drawn)
inactive: all assays above

Cc1ccc(C(=O)c2ccc(CC(=O)O)n2C)cc1
inactive: all assays above

N=c1ccn2c(n1)O[C@H]1[C@H](O)[C@@H](CO)O[C@H]12
inactive: all assays above

CC1(C)S[C@@H]2[C@H](NC(=O)[C@H](NC(=O)N3CCN(S(C)(=O)=O)C3=O)c3ccccc3)C(=O)N2[C@H]1C(=O)O
inactive: all assays above

O=C(O)[C@H](O)[C@@H](O)[C@H](O)[C@H](O)CO
inactive: all assays above

CCCOC(=O)c1ccc(O)cc1
inactive: all assays above

COc1cc(CNC(=O)CCCC/C=C/C(C)C)ccc1O
inactive: all assays above

CC1(C)C[C@@H]1C(=O)N/C(=C\CCCCSC[C@H](N)C(=O)O)C(=O)O
not listed: [20]
inactive: all other assays above

CCCCCCCCCCCC(=O)[O][Sn]([CH2]CCC)([CH2]CCC)[O]C(=O)CCCCCCCCCCC
active: [14] 10 µM | [20] 10 µM
inactive: all other assays above

O=C(Nc1ccc(C(=O)O)c(O)c1)c1ccccc1
inactive: all assays above

CC1(C)[C@@H](O)CC[C@]2(C)[C@H]3C(=O)C=C4[C@@H]5C[C@@](C)(C(=O)O)CC[C@]5(C)CC[C@@]4(C)[C@]3(C)CC[C@@H]12
inactive: all assays above

O=C1CC[C@@H](C(=O)N2CSC[C@H]2C(=O)O)N1 ([pGlu]-[Thz]-OH)
inactive: all assays above

C=CCN1C(=O)C(CC(C)C)NC1=S (stereo not drawn)
inactive: all assays above

CCCCC[C@H](O)/C=C/[C@@H]1[C@@H](C/C=C\CCCC(=O)O)[C@@H](O)C[C@H]1O
inactive: all assays above

CCCCCCOc1ccccc1C(N)=O
inactive: all assays above

COc1cc2c3cc1Oc1cc(ccc1O)C[C@@H]1c4c(cc(OC)c(O)c4Oc4ccc(cc4)C[C@@H]3N(C)CC2)CC[N+]1(C)C
inactive: all assays above

O=C(O)COc1ccc(C(=O)c2cccs2)c(Cl)c1Cl
inactive: all assays above

Cc1ccc(O)c(-n2nc3ccccc3n2)c1
inactive: all assays above

CCC1C(=O)OCC1Cc1cncn1C (stereo not drawn)
inactive: all assays above

CCCCCC[C@@H](O)C/C=C\CCCCCCCC(=O)O
inactive: all assays above

[O-][n+]1ccccc1SSc1cccc[n+]1[O-]
active: [1] 891 nM | [2] 1.12 µM | [3] 891 nM | [4] 891 nM | [5] 1.12 µM | [6] 1.26 µM | [7] 1.35 µM | [8] 1.07 µM | [9] 1.9 µM | [10] 1.35 µM | [11] 1.07 µM | [12] 1.35 µM | [13] 1.26 µM | [14] 0.891 µM | [15] 1.12 µM | [16] 891 nM | [17] 708 nM | [18] 1 µM | [19] 2 µM | [20] 0.708 µM

CC1OC1P(=O)(O)O (stereo not drawn)
not listed: [20]
inactive: all other assays above
